The results in this text go back to ChEMBL document CHEMBL3988442, “University of Dundee, Small-Polar-MMV Screening Library” (2021).

Holding throughout (design): scale not given: direction of the effect not stated beside the values
Assay [1] addresses Protein translocase subunit SecA (Escherichia coli (strain K12)) (UniProt P10408). Nature of the assay: Assay to Identify E. coli SecA ATPase Inhibitors. The note with it: 30 µM. Format: functional.
The target of assay [2] is T1, Ubiquitin-activating enzyme e1, putative (Leishmania donovani (strain BPK282A1)) (UniProt E9BSI1).
T1 sequence (whole entry): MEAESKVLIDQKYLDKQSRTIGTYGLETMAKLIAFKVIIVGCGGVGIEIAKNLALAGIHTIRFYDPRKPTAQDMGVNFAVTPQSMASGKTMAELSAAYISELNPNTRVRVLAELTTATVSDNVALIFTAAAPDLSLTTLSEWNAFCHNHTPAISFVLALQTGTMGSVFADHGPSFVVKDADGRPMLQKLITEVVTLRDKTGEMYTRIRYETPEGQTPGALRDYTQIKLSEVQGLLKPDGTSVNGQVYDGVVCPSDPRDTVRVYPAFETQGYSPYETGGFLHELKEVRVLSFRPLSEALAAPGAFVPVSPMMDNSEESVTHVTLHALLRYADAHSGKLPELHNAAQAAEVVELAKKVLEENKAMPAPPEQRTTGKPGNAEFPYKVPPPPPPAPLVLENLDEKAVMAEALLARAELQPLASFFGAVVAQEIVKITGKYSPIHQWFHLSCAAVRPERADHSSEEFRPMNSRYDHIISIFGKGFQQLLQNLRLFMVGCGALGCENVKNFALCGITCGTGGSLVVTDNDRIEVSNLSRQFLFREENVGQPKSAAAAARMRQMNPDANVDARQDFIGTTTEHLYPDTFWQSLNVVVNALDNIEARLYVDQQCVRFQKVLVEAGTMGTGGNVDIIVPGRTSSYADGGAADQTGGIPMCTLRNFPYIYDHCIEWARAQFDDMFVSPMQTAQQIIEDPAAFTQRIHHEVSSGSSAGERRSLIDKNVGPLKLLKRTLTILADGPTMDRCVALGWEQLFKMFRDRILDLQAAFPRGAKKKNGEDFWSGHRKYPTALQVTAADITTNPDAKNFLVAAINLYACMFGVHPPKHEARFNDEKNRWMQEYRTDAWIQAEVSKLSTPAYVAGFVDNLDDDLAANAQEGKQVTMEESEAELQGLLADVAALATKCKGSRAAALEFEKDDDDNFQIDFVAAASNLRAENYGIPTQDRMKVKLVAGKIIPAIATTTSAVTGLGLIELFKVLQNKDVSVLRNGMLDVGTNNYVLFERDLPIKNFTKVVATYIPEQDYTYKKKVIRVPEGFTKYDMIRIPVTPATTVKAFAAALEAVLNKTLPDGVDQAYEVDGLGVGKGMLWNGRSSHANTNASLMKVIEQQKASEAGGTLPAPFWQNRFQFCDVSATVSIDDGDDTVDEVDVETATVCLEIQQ
Nature of the assay: Leishmania donovani Ubiquitin Activating Enzyme (LdE1). Format: functional. Conditions: 30 µM.

Assay [3] has as its target AMP-activated protein kinase, AMPK (Homo sapiens) (UniProt P54646+O43741+P54619+Q9UGJ0+Q9Y478+Q13131+Q9UGI9). Put plainly: AMP-dependent Kinase enzyme assay. An in vitro enzyme assay that detects ADP turnover that is directly proportional to AMPK activity. This uses naive AMPK that is activated during the assay with MK-8722. Format: functional. Conditions: 30 µM.
The target in assay [4] is Sialic acid-binding Ig-like lectin 9 (Homo sapiens) (UniProt Q9Y336). Nature of the assay: Hs-Siglec9 ALPHAscreen SOP 20170721. Conditions: 10 µM.
Chain of Sialic acid-binding Ig-like lectin 9 (Homo sapiens) (Q9Y336 whole entry): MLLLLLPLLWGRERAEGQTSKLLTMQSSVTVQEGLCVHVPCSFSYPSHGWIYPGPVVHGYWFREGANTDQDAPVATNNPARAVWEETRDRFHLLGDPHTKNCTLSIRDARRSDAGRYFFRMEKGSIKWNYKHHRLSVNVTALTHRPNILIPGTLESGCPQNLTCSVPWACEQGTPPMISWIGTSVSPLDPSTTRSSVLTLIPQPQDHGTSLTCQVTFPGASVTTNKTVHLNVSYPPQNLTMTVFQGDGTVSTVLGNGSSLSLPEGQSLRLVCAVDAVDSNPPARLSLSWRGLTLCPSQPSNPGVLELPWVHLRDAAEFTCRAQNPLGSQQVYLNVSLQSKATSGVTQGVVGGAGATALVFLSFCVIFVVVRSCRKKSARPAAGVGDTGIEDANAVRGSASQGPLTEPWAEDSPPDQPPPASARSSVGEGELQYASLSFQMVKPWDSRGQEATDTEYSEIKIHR
The test system of assay [5] is Trypanosoma cruzi. Nature of the assay: Trypanosoma cruzi phosphomannomutase and mannose-1-phosphate guanylyltransferase assay. The note with it: 10 µM. Format: functional.
For assay [6], the target named is T2, Arginase-2, mitochondrial (Homo sapiens) (UniProt P78540).
T2 sequence (whole entry): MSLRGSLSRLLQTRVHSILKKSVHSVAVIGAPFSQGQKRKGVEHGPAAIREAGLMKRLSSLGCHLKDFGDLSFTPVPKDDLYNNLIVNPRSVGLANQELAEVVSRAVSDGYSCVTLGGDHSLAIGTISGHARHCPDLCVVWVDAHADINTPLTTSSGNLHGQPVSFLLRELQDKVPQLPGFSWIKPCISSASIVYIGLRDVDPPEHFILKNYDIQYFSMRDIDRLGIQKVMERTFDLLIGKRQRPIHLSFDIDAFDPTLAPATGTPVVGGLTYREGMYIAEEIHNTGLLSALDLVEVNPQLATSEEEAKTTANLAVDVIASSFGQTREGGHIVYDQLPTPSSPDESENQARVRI
Nature of the assay: in vitro enzyme assay to detect the production of urea directly proportional to the activity of Arginase II. Note: in the data most compounds retested in dose-response had high values. Format: functional. The note with it: 33.3 µM.

Assay [7] has as its target T3, Proteasome subunit beta (Trypanosoma cruzi) (UniProt O96673).
T3 sequence (whole entry): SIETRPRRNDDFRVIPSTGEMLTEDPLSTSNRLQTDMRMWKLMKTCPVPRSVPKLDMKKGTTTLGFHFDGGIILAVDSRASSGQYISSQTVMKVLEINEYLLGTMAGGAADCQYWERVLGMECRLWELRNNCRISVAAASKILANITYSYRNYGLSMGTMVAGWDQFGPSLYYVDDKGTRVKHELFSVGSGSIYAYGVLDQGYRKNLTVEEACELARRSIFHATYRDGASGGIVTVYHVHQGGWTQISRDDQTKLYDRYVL
Put plainly: Trypanosoma cruzi proteasome chymotrypsin-like activity (TcProtChymo) assay. Note: in the data most compounds retested in dose-response had high values. Format: functional. The note with it: 9.37 µM.

Assay [8] is filed under the species Homo sapiens. Nature of the assay: To identify inhibition of the IFN signalling (Jak-Stat) pathway via expression of an eGFP reporter gene under the control of an IFN-stimulated response element (ISRE) containing MxA promoter. Format: functional. The note with it: 30 µM.
Assay [9] deals with T4, Tyrosyl-tRNA synthetase, putative (Trypanosoma cruzi (strain CL Brener)) (UniProt Q4DSP6).
T4 sequence (whole entry): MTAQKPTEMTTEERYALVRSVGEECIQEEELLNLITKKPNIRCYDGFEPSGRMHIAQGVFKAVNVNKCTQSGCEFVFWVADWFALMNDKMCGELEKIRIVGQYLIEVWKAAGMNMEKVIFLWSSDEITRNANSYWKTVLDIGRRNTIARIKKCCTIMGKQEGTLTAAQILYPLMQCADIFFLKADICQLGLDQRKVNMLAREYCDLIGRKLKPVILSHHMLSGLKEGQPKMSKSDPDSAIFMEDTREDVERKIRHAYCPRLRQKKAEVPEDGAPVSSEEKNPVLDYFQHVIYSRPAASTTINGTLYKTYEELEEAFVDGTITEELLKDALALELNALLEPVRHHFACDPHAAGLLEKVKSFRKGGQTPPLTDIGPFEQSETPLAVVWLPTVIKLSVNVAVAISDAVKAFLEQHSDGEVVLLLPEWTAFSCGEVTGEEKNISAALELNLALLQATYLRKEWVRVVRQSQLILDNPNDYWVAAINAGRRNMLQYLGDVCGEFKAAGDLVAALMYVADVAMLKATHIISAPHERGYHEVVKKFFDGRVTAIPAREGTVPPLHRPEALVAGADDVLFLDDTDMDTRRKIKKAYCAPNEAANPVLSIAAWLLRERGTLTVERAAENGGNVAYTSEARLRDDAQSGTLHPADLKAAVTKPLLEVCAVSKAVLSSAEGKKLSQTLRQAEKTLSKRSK
Nature of the assay: Trypanosoma cruzi tyrosyl tRNA synthetase (TcYRS) _High Tyrosine SOP. Note: in the data most compounds retested in dose-response had high values. Format: functional. Conditions: 30 µM.

Assay [10] has as its target T4, Tyrosyl-tRNA synthetase, putative (Trypanosoma cruzi (strain CL Brener)). Put plainly: Trypanosoma cruzi tyrosyl tRNA synthetase (TcYRS) SOP. Conditions: 30 µM. Format: functional.
Assay [11] concerns the target Chromo domain-containing protein 1 (Saccharomyces cerevisiae (strain ATCC 204508 / S288c) (Baker's yeast)) (UniProt P32657). Nature of the assay: ScCHD-1 Enzyme Inhibition Assay. Note: in the data most compounds retested in dose-response had high values. The class given is functional. Conditions: 30 µM.

For some of these results: Potency and affinity values are given separately.

Chain of Chromo domain-containing protein 1 (Saccharomyces cerevisiae (strain ATCC 204508 / S288c) (Baker's yeast)) (P32657 whole entry, the tested form may be a part): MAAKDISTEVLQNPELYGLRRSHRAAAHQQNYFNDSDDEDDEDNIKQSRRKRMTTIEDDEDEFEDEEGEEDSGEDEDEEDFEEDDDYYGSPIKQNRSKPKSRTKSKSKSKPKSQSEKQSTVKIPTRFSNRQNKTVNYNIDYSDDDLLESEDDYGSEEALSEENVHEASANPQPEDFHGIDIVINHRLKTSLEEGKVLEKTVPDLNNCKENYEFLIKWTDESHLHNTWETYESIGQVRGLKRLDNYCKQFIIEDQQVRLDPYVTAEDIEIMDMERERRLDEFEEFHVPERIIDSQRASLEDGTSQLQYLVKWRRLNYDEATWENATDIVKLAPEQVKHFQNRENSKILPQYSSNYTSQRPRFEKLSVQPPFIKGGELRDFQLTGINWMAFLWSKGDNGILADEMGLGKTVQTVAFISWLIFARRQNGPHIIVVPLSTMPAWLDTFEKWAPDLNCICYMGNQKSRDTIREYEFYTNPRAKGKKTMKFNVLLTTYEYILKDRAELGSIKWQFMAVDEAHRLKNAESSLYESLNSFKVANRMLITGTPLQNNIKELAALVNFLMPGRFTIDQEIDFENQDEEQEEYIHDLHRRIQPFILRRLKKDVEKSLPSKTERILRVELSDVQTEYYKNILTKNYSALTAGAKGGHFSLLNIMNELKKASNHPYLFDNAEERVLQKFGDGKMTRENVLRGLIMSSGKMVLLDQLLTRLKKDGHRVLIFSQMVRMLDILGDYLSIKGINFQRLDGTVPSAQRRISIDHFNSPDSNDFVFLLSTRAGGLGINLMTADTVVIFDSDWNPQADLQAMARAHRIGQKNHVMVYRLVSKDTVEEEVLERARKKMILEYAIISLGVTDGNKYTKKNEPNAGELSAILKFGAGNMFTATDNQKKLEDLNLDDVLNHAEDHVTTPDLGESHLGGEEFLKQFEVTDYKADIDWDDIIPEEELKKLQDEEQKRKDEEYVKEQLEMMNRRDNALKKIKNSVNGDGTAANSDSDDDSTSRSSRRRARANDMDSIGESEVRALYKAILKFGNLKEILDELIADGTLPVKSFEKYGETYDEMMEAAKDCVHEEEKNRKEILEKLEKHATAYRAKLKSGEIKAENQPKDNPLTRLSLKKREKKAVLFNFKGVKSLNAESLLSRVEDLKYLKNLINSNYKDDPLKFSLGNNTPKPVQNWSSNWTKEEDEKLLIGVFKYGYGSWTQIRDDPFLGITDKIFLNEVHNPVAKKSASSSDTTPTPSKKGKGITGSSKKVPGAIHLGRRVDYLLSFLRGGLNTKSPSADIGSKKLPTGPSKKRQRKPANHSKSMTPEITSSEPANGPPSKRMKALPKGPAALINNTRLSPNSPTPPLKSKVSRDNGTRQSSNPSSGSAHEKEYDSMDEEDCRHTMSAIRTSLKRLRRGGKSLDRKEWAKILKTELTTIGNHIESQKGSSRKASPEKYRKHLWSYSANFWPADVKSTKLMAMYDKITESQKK
Chain of Protein translocase subunit SecA (Escherichia coli (strain K12)) (P10408 whole entry): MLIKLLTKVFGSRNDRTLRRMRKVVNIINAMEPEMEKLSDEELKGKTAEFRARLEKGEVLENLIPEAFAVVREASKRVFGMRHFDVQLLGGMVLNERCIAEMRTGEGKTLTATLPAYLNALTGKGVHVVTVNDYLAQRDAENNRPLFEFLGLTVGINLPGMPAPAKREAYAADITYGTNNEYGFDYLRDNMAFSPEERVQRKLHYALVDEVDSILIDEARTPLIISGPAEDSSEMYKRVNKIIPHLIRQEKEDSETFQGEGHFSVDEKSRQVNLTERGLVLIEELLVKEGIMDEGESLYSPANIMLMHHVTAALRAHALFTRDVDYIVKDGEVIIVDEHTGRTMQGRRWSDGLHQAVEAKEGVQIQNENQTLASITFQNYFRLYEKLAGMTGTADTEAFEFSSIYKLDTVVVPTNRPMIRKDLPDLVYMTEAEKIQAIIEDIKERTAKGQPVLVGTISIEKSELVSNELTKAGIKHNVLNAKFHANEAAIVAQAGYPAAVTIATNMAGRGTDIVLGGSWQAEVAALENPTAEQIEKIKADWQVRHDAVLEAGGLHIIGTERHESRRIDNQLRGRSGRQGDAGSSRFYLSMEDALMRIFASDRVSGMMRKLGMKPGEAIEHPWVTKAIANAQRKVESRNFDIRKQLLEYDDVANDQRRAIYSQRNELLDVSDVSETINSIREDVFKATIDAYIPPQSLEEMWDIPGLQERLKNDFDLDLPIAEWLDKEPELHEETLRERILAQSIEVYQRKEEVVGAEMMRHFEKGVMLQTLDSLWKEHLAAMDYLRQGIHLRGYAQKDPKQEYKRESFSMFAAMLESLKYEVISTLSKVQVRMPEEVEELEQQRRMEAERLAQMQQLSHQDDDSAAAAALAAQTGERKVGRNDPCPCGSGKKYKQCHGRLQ

As to `c1cnc2c(c1)cc([C@H]1CCCO1)n2CCN1CCCCC1`, the Percent Effect is 4.1% in assay [1]; 9.46% in assay [2]; 12% in assay [3]; -7.44% in [4]; -7.91% in [5]; -0.232% in assay [6]. The Percent Effect was 9.52% in [7]; 7.5% in assay [8]; 2.15% in assay [9]; 3.9% in assay [10]; -12.4% in assay [11].
Take `O=C(CCc1cccnc1)N(Cc1ccsc1)CC1CCCO1` (stereo not drawn): the Percent Effect in [1] was -1.63%; in [2] it was -2.7%; in [3], -0.366%; in assay [4], -2.41%; in assay [5], 1.93%; in assay [6], 1.91%. Also, the Percent Effect in assay [7] was 10.3%; in assay [8], -6.2%; in assay [9] it was 1.59%; in assay [10], 7.32%; in assay [11] it was -3.52%.
Turning to `CCOc1cc(CN(C)CCOC)ccc1OC(F)F`, the Percent Effect in [1] was -7.96%; in assay [2], -2.6%; in [3] it was 2.19%; in assay [4], -0.762%; in assay [5], -9.34%; in assay [6], 1.38%. For the same compound, the Percent Effect is 10.3% in [7]; -3.34% in assay [8]; 0% in assay [9]; -1.24% in assay [10]; 0.485% in assay [11].
As to `CNS(=O)(=O)Cc1ccc(CNC(=O)c2ccc(C)[nH]c2=O)cc1`, the Percent Effect in assay [1] was -4.48%; in assay [2], 28.6%; in assay [3], -2.88%; in assay [4] it was 7.58%; in [5], 6.37%; in assay [6], -1.07%. Moreover, the Percent Effect was 5.91% in assay [7]; -2.15% in assay [8]; 10.7% in [9]; 26.8% in [10]; -6.56% in [11].
`CCc1nc(C2CCCN(C(=O)c3cccc4c3ccn4C)C2)no1` (stereo not drawn): the Percent Effect in [1] was -2.43%; in [2] it was -5.41%; in assay [3], 1.08%; in assay [4], 3.25%; in [5] it was 5.29%; in assay [6], -6.47%. In addition, the Percent Effect in assay [7] was 5.92%; in assay [8], 17.1%; in assay [9], 3.96%; in assay [10], 3.66%; in assay [11], -0.759%.
As for `CC(C)Nc1ncnc2c1CCN(C(=O)c1ccncc1F)CC2`, the Percent Effect was -4.14% in assay [1]; 8.11% in assay [2]; 0.552% in assay [3]; -7.16% in [4]; -6.35% in assay [5]; -2.87% in assay [6]. In addition, the Percent Effect was 17.2% in assay [7]; 4.19% in assay [8]; 3.24% in assay [9]; 10.3% in [10]; -3.13% in [11].
As to `CCOC(=O)c1sc2ccsc2c1CNC(=O)CC`, the Percent Effect in assay [1] is -4.75%; in assay [2] it was 16.2%; in assay [3], -8.58%; in assay [4], 18.5%; in [5], 7.15%; in assay [6], -0.185%. Further, the Percent Effect was 1.44% in assay [7]; 19% in assay [8]; 4.95% in [9]; 13.4% in assay [10]; 38.4% in assay [11].
Take `Cc1ccc(C)c(OC2CCN(C(=O)c3ccc(C)[nH]c3=O)CC2)c1`: the Percent Effect in [1] is -3.58%; in assay [2] it was 15.8%; in assay [3], -5.18%; in assay [4], 6.14%; in assay [5], 8.84%; in assay [6] it was 1.53%. The Percent Effect is 10.9% in assay [7]; 11.6% in assay [8]; 5.39% in assay [9]; 12.2% in assay [10]; -11.4% in assay [11].
